Laboratory results reported in PubChem BioAssay AID687001 (Broad Institute, 2013).
Measured potencies and affinities stand elsewhere. Active and inactive are the calls of the source.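 How the source made its calls: active means signal-lowering compounds whose fitted half-maximal concentration is at or below twice the top tested dose in every run; inconclusive means runs disagree, flat 30 to 70% inhibition, or poor curve fit; inactive means the rest.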

Each compound was assayed against Protein S100-A4 (Homo sapiens) (UniProt P26447) (assay: human S100A4 peptide interaction inhibition curves – biochemical, fluorescence polarization, cherry-picked hits, dose response (AID 687001)). Conditions: FP, S100A4/TAMRA-myosin IIA peptide binding; series mostly up to 11 µM.
Chain of Protein S100-A4 (Homo sapiens) (P26447 whole entry, looked up): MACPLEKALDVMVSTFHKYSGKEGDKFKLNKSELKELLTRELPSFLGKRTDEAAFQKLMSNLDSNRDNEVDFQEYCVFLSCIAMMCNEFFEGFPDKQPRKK

SMILES | outcome
CC(=O)N1CC(C)Oc2ccc(S(=O)(=O)NC(CC(=O)O)c3ccccc3)cc21 (centres undefined) | inactive
COc1ccc2c(c1)CCC/C2=N\Nc1nc(C(=O)NN)cs1 | inactive
CN1c2ccc(-c3cccc(C#N)c3)cc2[C@H]2[C@H](CCN2S(=O)(=O)c2ccccc2F)[C@H]1CO | inactive
COc1ccc(C#Cc2ccc([C@H]3[C@H]4CN(S(=O)(=O)c5ccccc5)CCCCN4[C@H]3CO)cc2)cc1 | inactive
CCC(=O)N1[C@@H]2c3ccc(-c4ccncc4)c(=O)n3C[C@H]1[C@H](CO)[C@H]2C(=O)NC1Cc2ccccc2C1 | inactive
O=C(Cc1c(F)cccc1Cl)Nc1ccccn1 | inactive
Cc1cc(C)c(C(=O)COC(=O)CNC(=O)c2ccccc2C)c(C)c1 | inactive
CSCCC(NC(=O)c1ccccc1Cl)C(=O)NCC(c1cccs1)N(C)C (centres undefined) | inactive
Cc1ccc(S(=O)(=O)NCc2ccccc2)cc1C(=O)NCC1CCCO1 (centres undefined) | inactive
COc1cccc(-c2ccc([C@@H]3[C@H](CO)N4CCCCN(C(=O)c5ccc(F)cc5)C[C@@H]34)cc2)c1 | inactive
C[C@H](NC(=O)C[C@@H]1CC[C@H](NC(=O)C2CCOCC2)[C@@H](CO)O1)c1ccccc1 | inactive
O=C(OCc1cc(=O)n2ccsc2n1)c1ccc(OC(F)F)cc1 | inactive
CNS(=O)(=O)c1ccc2c(c1)[nH]c(=S)n2C | inactive
Cc1oc(-c2ccc(Cl)cc2)nc1CS(=O)CC(=O)NCCCN1CCN(Cc2ccccc2)CC1 (centres undefined) | inactive
Cc1cc(/C(N)=N/OC(=O)Nc2ccccc2)no1 | inactive
CN(C)CC(=O)N[C@H]1CC[C@@H](CC(=O)NCc2ccc(Cl)cc2)O[C@@H]1CO | inactive
NC(=O)NC(Cc1ccccc1)C(=O)NCCCSc1ccccc1 (centres undefined) | inactive
CNC[C@H]1Oc2c(NC(=O)Nc3ccc(C(F)(F)F)cc3)cccc2C(=O)N([C@@H](C)CO)C[C@H]1C | inactive
CC(NC(=O)COc1ccc(Br)cc1)C(=O)O (centres undefined) | inactive
O=C(Nc1ccc(C(F)(F)F)cc1)N[C@H]1C=C[C@@H](CC(=O)N2CCCCC2)O[C@@H]1CO | inactive

SMILES | outcome
Cc1ccc(S(=O)(=O)N(C)C[C@H]2Oc3ccc(NC(=O)Nc4ccccc4)cc3C(=O)N([C@@H](C)CO)C[C@H]2C)cc1 | inactive
CCc1ccc(NC(=O)C(C)OC(=O)c2ccc(NS(=O)(=O)c3ccc(C)c([N+](=O)[O-])c3)cc2)cc1 (centres undefined) | inactive
Cc1ccccc1S(=O)(=O)NCC[C@H]1CC[C@H](NC(=O)C2CCC2)[C@H](CO)O1 | inactive
CC(NC(=O)Nc1ccc(F)cc1)c1ccc2c(c1)OCO2 (centres undefined) | inactive
Cc1cc(C)cc(OCC(=O)OCC(=O)N2CCc3ccccc32)c1 | inactive
O=C(CCN1CCCCC1)N[C@H]1CC[C@@H](CCNS(=O)(=O)c2ccc(Cl)cc2)O[C@H]1CO | inactive
O=C(c1cccc(F)c1)N1CC[C@H]2[C@H](CO)Nc3ccc(-c4ccc(F)cc4)cc3[C@H]21 | inactive
Cc1cc(C(=O)N/N=C/c2ccccn2)c2ccccc2n1 | inactive
C[C@@H]1CN([C@@H](C)CO)S(=O)(=O)c2ccc(-c3ccccc3)cc2O[C@H]1CN(C)Cc1cccc(F)c1 | inactive
O=C(C[C@H]1CC[C@H]2NC[C@H](O)COC[C@@H]2O1)NCCN1CCCCC1 | inactive
O=C1O[C@@H](c2ccccc2)C[C@@H](O)C(=O)CCCCc2ccccc21 | inactive
CNC[C@H]1OCCCC[C@@H](C)Oc2ccc(NC(=O)C3CCCCC3)cc2C(=O)N([C@@H](C)CO)C[C@@H]1C | inactive
CCCNC(=O)[C@@H]1[C@@H](CO)[C@@H]2Cn3c(cccc3=O)[C@@H]2N1C(=O)C1CCC1 | inactive
CC(C)C#Cc1ccc([C@H]2[C@@H](CO)N(C(=O)c3cccc(F)c3)[C@H]2C#N)cc1 | inactive
CN(C)C(=O)[C@H]1[C@H](CO)[C@H]2Cn3c(cccc3=O)[C@@H]1N2C(=O)c1ccccc1 | inactive
COC(=O)C[C@@H]1CC[C@H]2[C@H](COc3ccc(NS(=O)(=O)c4ccc(C)cc4)cc3C(=O)N2C)O1 | inactive
CCC(=O)Nc1ccc2c(c1)OC[C@H](C)N(Cc1ccccc1C(=O)O)C[C@H](C)[C@@H](OC)CN(C)C2=O | inactive
CCNC(=O)[C@H]1N[C@H]2c3ccc(-c4cccc(C(=O)N(C)C)c4)c(=O)n3C[C@H]2[C@@H]1CO | inactive
CCOc1ccc(S(=O)(=O)N2CCCC(C(=O)NCC3CCCO3)C2)cc1Cl (centres undefined) | inactive
